# Assay results published in ChEMBL document CHEMBL3988442, “University of Dundee, Small-Polar-MMV Screening Library” (2021).
# Where “and” joins values, the source holds several entries; their conditions need not be identical. Equal entries are not always repeated. About 1,200 (3.2%) of roughly 38,000 compounds showed an effect of 50% or more. The median lay at about -58%. What follows is part of a selection rich in strong results, with near analogues and random picks from the rest.
# Test system: Plasmodium falciparum
# Assay: Calibr Malaria Delayed Death Assay SOP
# Type: functional, organism-based
# Set-up: scale not given: in the data most compounds retested in dose-response had high values
# Conditions: concentration 4.99e-06 (unit not given; other assays of the set use mol/L)
SMILES,Percent Effect [%],Percent Effect (4.99 µM)
CC(C)[C@@H]1CN(C(=O)NCc2ccco2)C[C@H]1N(C)C,-12.41,
COc1ccc2c(ccn2CCC(=O)/N=c2\[nH]nc(C3CCCO3)s2)c1 (configuration not stated),-157,
CO[C@@H]1CCN(Cc2ccoc2)C[C@@H]1Cc1ccccc1.O=C(O)C(F)(F)F,88.6,
COCC(=O)NC1CC2(CCN(CCN(C)C)CC2)c2ccccc21 (configuration not stated),-44.07,
Fc1ccc(CN2CCC3(CCN(Cc4nccs4)CC3)C2)cc1.O=C(O)C(F)(F)F.O=C(O)C(F)(F)F,56.57,
CCc1nc(CN2CCCC2C(=O)NC)cs1 (configuration not stated),-71.78,
CCC1(CC)CC(=O)N(CC(O)c2cccc(F)c2)C1=O (configuration not stated),-47.43,
CC(=O)Nc1ccc(-c2ccccc2CCN)cc1,-117.7,
O=C(Cn1ccc2cc(Br)ccc21)NC[C@@H]1CCCN2CCCC[C@H]12,-18.45,
Cc1nc(CN2CCCC(NCc3ccc4c(c3)CCO4)C2)no1 (configuration not stated),-110.8,
COc1cc(F)ccc1-c1cc(CO)ccn1,-93.03,
CCNC(=O)[C@@H]1C[C@@H](NC(=O)c2cnc[nH]c2=O)CN1Cc1ccsc1,-128.1,
O=C(NCCN1CCC(c2cccs2)CC1)c1ccccc1C(F)(F)F,31.51,
O=C(CCc1cccnc1)N1CCC2(CCN(CC3CCCC3)C2)C1.O=C(O)C(F)(F)F.O=C(O)C(F)(F)F (configuration not stated),15.87,
COc1ccc(C(=O)O)c(OCC(=O)NC(C)c2ccccc2)c1 (configuration not stated),-10.57,
COc1cccc(CCn2ccnc2-c2cn(C3CCNCC3)nn2)c1,,-32.98% and -26.9%
COc1ccc(CN2CCC(C(N)=O)C2)c(Br)c1OC (configuration not stated),-101,
CC(NCc1ccc(C(C)(C)C)cc1)c1ccc(S(C)(=O)=O)cc1 (configuration not stated),-13.51,
O=C(CN1CC(c2ccccc2)CC1=O)N1CCN(c2nccs2)CC1 (configuration not stated),-33.46,
CN(C)C(C)(C)CNC(=O)C(C)(C)c1ccccc1F,51.42,
CC(C)Oc1ncccc1CNC(=O)C1CCCN(C(=O)C2CC2)C1 (configuration not stated),-154.7,
COC(=O)CNC(=O)CCCn1cnc2ccccc2c1=O,-30.86,
Cc1nc(COC[C@@]23CCC[C@@H]2CN(Cc2nccs2)C3)cs1.O=C(O)C(F)(F)F,-17.19,
COc1ccc(CN(C)Cc2cccc(C#N)c2)c(OC)c1,25.49,
CC(CNC(=O)C1(c2ccc(F)cc2)CC1)CN1CCCC1=O (configuration not stated),8.838,

SMILES,Percent Effect [%],Percent Effect (4.99 µM)
COc1nccnc1-c1cc(NC2CCNCC2)nc2[nH]ccc12,-131.1,
CCOCc1nc2c(c(N3CCN4CCCC4C3)n1)CCNCC2 (configuration not stated),-33.92,
CN(C)c1nc2c(c(N3CCc4ccccc4C3)n1)CCNC2,30.67,
CCCN1CCCn2nc(CNS(=O)(=O)c3ccc(F)cc3)cc2C1,-65.3,
Cc1cnn(CC2CCCCN2C(=O)c2cccc(C(N)=O)c2)c1 (configuration not stated),-136.1,
CCN1CCC(CNCc2cc(C)ccc2OC)C1 (configuration not stated),82.22,
O=C(O)C(F)(F)F.O=C(c1c[nH]cn1)N1CCC(F)(F)C2(CCN(c3cccc(F)c3)C2)C1 (configuration not stated),85.76,
Cc1ccc(CN(Cc2ccncc2)C2CCN(C)CC2)s1,33.34,
O=C(O)C(F)(F)F.O=C(c1cnccn1)N1CCCC2(CCN(Cc3ccsc3)C2)C1 (configuration not stated),-36.03,
Cc1cc(N2CCCC(N(C)C)C2)n2nccc2n1 (configuration not stated),-65.48,
COc1ncnc2c1CCN(Cc1cccs1)CC2.O=C(O)C(F)(F)F,-104.3,
CN(C)C(=O)CN1CCCC1c1cccc(Cc2ccccc2F)n1 (configuration not stated),67.28,
CCOc1cc(CN(C)CCCO)ccc1OC(F)F,-85.19,
NC(=O)CS(=O)(=O)Cc1csc(-c2ccc(F)cc2)n1,-114.2,
Cc1cnccc1CN1CC[C@H](Oc2cccc(F)c2)[C@@](C)(O)C1,79.24,
CC(OCC(F)(F)F)C(=O)N1CCOCC1 (configuration not stated),-69.84,
COc1ccc(C(=O)N(CCO)Cc2ccccc2)c(OC)n1,-39.82,
CN(C)c1nc2c(c(NCc3cc(O)ncn3)n1)CCCC2,89.31,
Cc1nc2c(c(NC(C)c3nnn[nH]3)n1)Cc1ccccc1OC2 (configuration not stated),-22.04,
CCC1CCCCN1Cc1ncc(C(C)(C)C)o1 (configuration not stated),70.27,
Fc1cnc(N2CC[C@@H](N3CCOCC3)[C@@H]2Cc2ccccc2)nc1,-55.08,
C1CC(CO[C@@H]2CC[C@H]3[C@H]2OCCN3CC2CCOCC2)CCO1.O=C(O)C(F)(F)F,-39.09,
Cc1ccc(C(=O)Nc2nnc(C3CC3)s2)c(-n2cnnn2)c1C,-130.7,
CC(=O)N1CCC2(CC1)CC(NC(=O)N(C)C)c1cc(C)ccc12 (configuration not stated),-69.21,
O=c1c(NCc2ccco2)c(NCC(O)CN2CCOCC2)c1=O (configuration not stated),-219.4,

SMILES,Percent Effect [%],Percent Effect (4.99 µM)
O=C(c1ccco1)N1Cc2nccn2CC(Cn2ncccc2=O)C1 (configuration not stated),-89.1,
Clc1ccc(C2(NCc3noc(C4CC4)n3)CCCC2)cc1,66.68,
CCC1(CNCc2ncc[nH]2)CCCC1,66.04,
Cc1ccnc(CC(C)N(C)c2cc(C3CCNCC3)nc(C)n2)c1 (configuration not stated),-104.4,
O=C(CCc1nc2ccccc2[nH]1)Nc1ccc2c(c1)OCC(=O)N2,-185.4,
Cc1nc(CNC(=O)NCC(O)c2ccc(F)c(F)c2)cs1 (configuration not stated),-178.5,
CN(C)[C@@H]1CCN(c2ncc(F)cn2)[C@H]1Cc1ccncc1.O=C(O)C(F)(F)F.O=C(O)C(F)(F)F,27.12,
CC(C)CCn1cc(C(=O)NC2CCS(=O)(=O)C2)c2ccccc2c1=O (configuration not stated),-89.43,
COc1ncccc1CN1CCC2(CC1)CN(c1ccccn1)CCO2.O=C(O)C(F)(F)F.O=C(O)C(F)(F)F.O=C(O)C(F)(F)F,55.38,
c1ccc(C2CN(C3CC3)CC3(CCN(Cc4cscn4)CC3)C2)cc1 (configuration not stated),80.59,
CO[C@H]1CN(C(=O)OC(C)(C)C)CC1NCc1cc[nH]c1 (some centres not stated),-107.9,
CN1CCCc2cc(CNC(=O)c3ccncc3)ccc21,-23.61,
O=C1NCCCCC1Sc1ccc(F)cc1F (configuration not stated),-40.24,
O=C(NCCC(O)c1ccccc1)c1ccco1 (configuration not stated),-97.01,
Cc1[nH]c2c(F)cccc2c1CC(=O)NC1CCCCNC1=O (configuration not stated),-28.67,
Cc1ccc(CN2Cc3nccn3CC(Cn3cccn3)C2)s1.O=C(O)C(F)(F)F (configuration not stated),-33.05,
CC(C#N)CN(C)C(=O)CCNC(=O)OCC(F)(F)F (configuration not stated),-88.17,
CN1CC=C(CCN(C)C(=O)CCc2ccccc2)CC1,19.5,
CN1CCNC(=O)C12CCN(Cc1ccco1)CC2.O=C(O)C(F)(F)F.O=C(O)C(F)(F)F,-34.77,
Cc1ccc(-c2ccc(=O)n(CC(=O)Nc3nccs3)n2)cc1,-17.67,
CCc1cc(N2CCC(NCCc3nc(C)c(C)s3)CC2)nc(C)n1,38.37,
CC(=O)Nn1ccc2c(nnc3c(-c4ccc(F)cc4)cnn32)c1=O,-66.29,
Cc1nccn1Cc1nnc(C2CCCN(c3ncccc3F)C2)n1C (configuration not stated),-123.3,
CN1CCN(C(=O)c2cc3occc3n2Cc2ccccc2F)CC1,-0.5316,
O=C(Cn1ccc2ccc(F)cc21)NC[C@@H]1CCCN2CCCC[C@H]12,36.3,

SMILES,Percent Effect [%],Percent Effect (4.99 µM)
Cc1ccc(C(CNCC2CC2)N2CCOCC2)s1 (configuration not stated),23.83,
COc1ccccc1C1(CNc2nnc(C)c(C)c2C#N)CCCC1,56.81,
Cc1ccc(CN2CCC3(CCN(S(=O)(=O)c4ccccc4)C3)C2)o1 (configuration not stated),79.54,
CCN1CC2(CC1=O)CN(C(C)=O)CCN(C(=O)NC)C2 (configuration not stated),-42.52,
Cn1cc(CNCCC(=O)NCc2ccccc2)c(-c2cccnc2)n1,-26.7,
O=C(NCc1cccs1)[C@@H]1CC[C@@H]2[C@@H](CCN2C2CCOCC2)O1.O=C(O)C(F)(F)F,-51.06,
Cn1ccnc1CN(Cc1cccnc1)CC1CCCO1 (configuration not stated),-29.26,
CCCn1ncc(-c2ccnc(N[C@@H]3C[C@@H]4CC[C@H]3C4)n2)c1C,-33.21,
Cn1cc(CN2CCCC23CCN(c2nc4ccccc4s2)CC3)cn1,50.94,
CC(c1ccc(S(C)(=O)=O)cc1)N(C)C(=O)c1ccccc1I (configuration not stated),-43.05,
NCC(=O)N1CCC(c2cncc(Oc3cccnc3)n2)CC1,-100.1,
CN(C)C(=O)CN1CCOCC2(C1)CN(c1ncc(F)cn1)CCO2.O=C(O)C(F)(F)F (configuration not stated),-15.1,
CCCN1CCC(c2nc3ccc(-c4cccc(OC)c4)cn3n2)CC1.O=C(O)C(F)(F)F,-29.22,
Cc1nc(C)n(C2CCCN(C(=O)c3cn4cccnc4n3)C2)n1 (configuration not stated),-31.26,
COCCCNC(=O)c1c[nH]c2ccc(OC)cc12,-47.08,
O=C(O)C(F)(F)F.O[C@@H]1CCN(CC2CCOC2)[C@H]1Cc1ccccc1 (some centres not stated),-110.3,
CN(C)C(=O)N1CCC2(CC(=O)N(c3cccc(C#N)c3)C2)C1 (configuration not stated),-56.91,
Cc1cc(CN2CCC(CNS(=O)(=O)c3ccc(Br)s3)CC2)c(C)o1,91.4,
COC(=O)c1ccc(C(=O)N2CCC(c3nnc(C)s3)CC2)cc1,-39.58,
O=C(O)C(F)(F)F.O=S(=O)(c1cccs1)N1Cc2nc(CN3CCCCC3)oc2C1,-52.21,
O=C(C[C@@H]1COC[C@H]2CN(Cc3cccnc3)C[C@@H]12)NCC1CC1.O=C(O)C(F)(F)F.O=C(O)C(F)(F)F,-77.98,
CNC(=O)CNC(=O)Nc1cc(-c2ccccc2)ns1,-97.73,
